# Only some compounds are listed: those with a hit (about 2.3% of all), similar ones and a draw of the others.
# Nrf2 activator: qHTS of Nrf2 Activators | AREc32 ARE-luciferase reporter (MCF7-derived line), luminescence, 24 h | 410,000 tested, 0.31% active | Potency, µM (titrated, usually from 46.1 µM), actives largely listed as activators; also: nearly all actives have a fitted effect of over 65% in size
#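 AREc32 cells carrying an ARE-driven firefly luciferase, 1000 cells/well in OPTI-MEM with 5% FBS, dosed after overnight attachment and incubated 24 hr at 37 deg C. Steady-Glo luminescence read after 30 min at RT.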
# Nrf2 block: Nrf2 qHTS screen for inhibitors | 360,000 tested, 2.1% active | A549 ARE-Fluc reporter, luciferase luminescence, 18-24 h | Potency, µM (doses to about 46 µM), usual class: inhibitors; also: nearly all actives have a fitted effect of over 60% in size
#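 Nrf2 activity is the BugLite luminescence, read 15 min after reagent at room temperature, following CellTiter-Fluor cytotoxicity readout (30 min, 37C). Compound titrations were applied for 18-24 h to 5000 A549 ARE_Fluc cells/well in 5% FBS OPTI-MEM.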
# Glioma ERSR ind: qHTS for Inducers of the Endoplasmic Reticulum Stress Response (ERSR) in Human Glioma: qHTS; U87-MG GRP78 promoter luciferase reporter, 16 h; 420,000 tested, 0.02% active; AID 602332, 2012; Potency, µM, most hits filed as activators; also: series mostly up to about 76 µM; nearly all actives have a fitted effect of over 35% in size
#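 Stably transfected U87-MG glioma cells carrying a GRP78-based luciferase sensor; 16 h compound incubation. Luminescence end-point read 10 min after Bright-Glo addition at room temperature.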
# A549 tox-1: Nrf2 qHTS screen for inhibitors: counterscreen for cytotoxicity. A549 ARE-Fluc cells, CellTiter-Fluor viability, 18-24 h. Potency, µM (top dose mostly 46 µM), hits mostly inhibitors. 390,000 tested, 0.16% active
#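 Cytotoxicity counterscreen: CellTiter-Fluor fluorescence was measured in A549 ARE_Fluc cells after 18-24 h of compound exposure in a concentration series. The subsequent BugLite luminescent read reports ARE-luciferase activity.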
# Mito fusion yeast: qHTS Assay for Small Molecule Inhibitors of Mitochondrial Division or Activators of Mitochondrial Fusion; AID 485298, 2010; 320,000 tested, 0.23% active; Potency, µM (top dose mostly 46.1 µM), usual class: activators; S. cerevisiae fusion-defective mutant growth rescue, CellTiterGlo 48 h; also: nearly all actives have a fitted effect of over 45% in size
#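 Compounds are tested for their ability to restore growth of mitochondrial fusion-defective yeast strains at non-permissive 37C in YPEG medium over 48 hours. Viability is quantified by luciferase luminescence.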
# miR-21 reporter: qHTS Assay for Modulators of miRNAs and/orActivators of miR-21; AID 2288, 2010; Potency, µM (doses to about 38.3 µM), usual class: activators; HeLa miR-21 FLuc reporter, luciferase, 48 h; 340,000 tested, under 10 active;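 also: miR-21 action dims this reporter so a rising signal means less miR-21 action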
#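 Using DMEM plus 10% FBS, HeLa miR-21-FLuc cells are incubated with test compounds (final up to about 40uM) for 48 hours; firefly luciferase signal is then imaged following reagent-mediated lysis.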
# FLuc enzyme inh: Nrf2 qHTS screen for inhibitors: Purified Fluc Biochemical Counterscreen for Hit Validation. shares compounds with Nrf2 block. purified firefly luciferase, luminescence inhibition. Potency, µM (highest dose often 57.5 µM), most hits filed as inhibitors. 1,400 tested, 4% active. AID 720522, 2013; also: nearly all actives have a fitted effect of over 65% in size
# Target sequence (P08659 whole entry, looked up): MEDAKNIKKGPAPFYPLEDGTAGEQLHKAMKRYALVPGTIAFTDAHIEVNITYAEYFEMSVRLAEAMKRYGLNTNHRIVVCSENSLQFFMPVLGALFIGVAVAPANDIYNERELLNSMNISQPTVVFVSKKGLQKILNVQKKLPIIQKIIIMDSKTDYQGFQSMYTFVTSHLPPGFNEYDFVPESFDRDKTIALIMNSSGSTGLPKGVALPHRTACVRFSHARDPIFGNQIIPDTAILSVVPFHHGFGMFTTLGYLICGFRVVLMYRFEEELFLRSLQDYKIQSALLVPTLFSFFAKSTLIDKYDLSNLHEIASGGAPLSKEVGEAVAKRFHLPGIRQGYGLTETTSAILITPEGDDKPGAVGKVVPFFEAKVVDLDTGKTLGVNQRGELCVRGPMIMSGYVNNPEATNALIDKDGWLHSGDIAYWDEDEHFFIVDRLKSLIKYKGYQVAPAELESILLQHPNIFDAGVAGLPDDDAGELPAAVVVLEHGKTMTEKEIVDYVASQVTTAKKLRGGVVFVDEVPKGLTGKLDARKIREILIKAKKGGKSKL
# A549 tox-2: Nrf2 qHTS screen for inhibitors: A549 ARE-Fluc Cytotoxicity Counterscreen for Hit Validation. Potency, µM (series often up to 46.1 µM), usual class: inhibitors. shares compounds with Nrf2 block. 1,400 tested, 2% active. A549 ARE-Fluc cells, cytotoxicity counterscreen. AID 720523, 2013;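 also: cells exposed to compounds for 18 to 24 hours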
# ARE-Fluc inh: Nrf2 qHTS screen for inhibitors: Nrf2 A549 ARE-Fluc Confirmation Assay for Hit Validation | shares compounds with Nrf2 block | A549 ARE-firefly luciferase reporter, luminescence | Potency, µM (series often up to 46.1 µM), usual class: inhibitors | 1,400 tested, 74% active; also: nearly all actives have a fitted effect of over 65% in size
# Numbers stand for hits; n = inactive; u = inconclusive; x = no result shown; [ ] = dose if it differs, or a comment. Calls follow the shape of the dose curve; as a rule, active = well fitted curve in the direction sought with a large enough effect; inconclusive = small, poorly fitted or top-dose-only effect, or another doubt; inactive = no such curve, though single readings can be large; an effect the other way counts as inactive or inconclusive.
SMILES,Nrf2 activator,Nrf2 block,Glioma ERSR ind,A549 tox-1,Mito fusion yeast,miR-21 reporter,FLuc enzyme inh,A549 tox-2,ARE-Fluc inh
CN(C)c1ccc(/C=C/c2ccc3ccccc3n2)cc1,n,u,n,u,n,u,x,x,x
O=C(Nc1nc(-c2cccs2)cs1)c1ccc(S(=O)(=O)N2CCCC2)cc1,n,9.2µM,n,u,n,u,n,n,u
COc1cc(OC)c(/C=C/c2cc3ccccc3c[n+]2C)c(OC)c1,x,x,n,x,x,x,n,u,4.6µM
Cc1cc2cc(CN(Cc3ccco3)S(=O)(=O)c3c(C)ccc4nsnc34)c(=O)[nH]c2cc1C,n,2.3µM,n,n,n,n,u,n,3.3µM
CNc1ccc(C=C2c3ccccc3-c3ccccc32)cc1,x,x,n,x,x,x,u,n,3.7µM
CCCc1nnc(SCC(=O)Nc2ccc(Cl)cc2Cl)o1,n,n,n,n,n,n,x,x,x
CCCn1c(NC(=O)c2cccc(S(=O)(=O)N3CCCC3)c2)nc2ccccc21,n,7.3µM,n,u,n,u,n,u,7.3µM
Cn1c(N)c(C(=O)COC(=O)Cc2c(F)cccc2Cl)c(=O)n(C)c1=O,n,n,n,n,x,x,x,x,x
CC(Oc1ccccc1)C(=O)NNC(=O)c1ccccn1 (configuration not stated),n,u,n,n,n,u,x,x,x
Cc1ccccc1NC(=O)c1ccccc1NC(=O)Cc1cccc2ccccc12,n,n,n,n,n,n,x,x,x
COc1ccc(C(=O)Oc2cc(/C=N/NS(=O)(=O)c3ccccc3)ccc2OC)cc1,n,x,n,n,n,n,x,x,x
CCn1cc(/C=C/c2cc[n+](C)cc2)c2ccccc21,n,1.8µM,n,n,n,u,n,u,1.8µM
Cc1cc(C)c(C)c(S(=O)(=O)N2CCN(c3ncnc4ccccc34)CC2)c1C,n,9.2µM,n,n,18µM,x,n,n,9.2µM
Cc1cccc(N2CCN(C(=O)c3ccc4c(c3)NC(=O)C(CSCc3ccc(F)cc3)N4)CC2C)c1 (configuration not stated),x,x,x,x,n,n,x,x,x
Cc1cc(N2CCCC2=O)ccc1S(=O)(=O)Nc1c(C)nn(C)c1C,n,u,n,n,n,n,x,x,x
COc1ccccc1NS(=O)(=O)c1ccc2c(c1)NC(=O)C(C)S2 (configuration not stated),n,n,n,n,n,n,x,x,x
COc1ccc(C)cc1NC(=O)Cn1c(=O)cc(C)c2c(C)nn(C)c21,n,5.8µM,x,n,x,n,n,n,2.3µM
CCN1/C(=C/c2cccc[n+]2C)Sc2ccc(OC)cc21,n,5.8µM,n,n,n,u,n,n,6.5µM
COCCNC(=O)C1CCN(C(=O)c2cc3sccc3n2Cc2ccc(Cl)cc2)CC1,n,8.2µM,n,u,x,u,n,n,5.8µM
CN(C)c1ccc(/C=C/c2cc(/C=C/c3ccc(N(C)C)cc3)c3ccccc3n2)cc1,x,x,n,x,x,x,0.17µM,n,0.58µM
O=C(Nc1nc(-c2ccc(S(=O)(=O)N3CCCCCC3)cc2)cs1)c1ccccc1,n,2.9µM,n,x,n,n,n,n,4.1µM
COc1ccc(OC)c(NC(=O)C2COc3ccccc3O2)c1 (configuration not stated),n,n,n,n,n,n,x,x,x
Cc1cc(N(C)C)cc(C)c1/C=C/c1cc[n+](C)c2ccccc12,x,x,n,x,x,x,n,n,x
C(=C\c1ccc2ccccc2n1)/c1ccccc1,n,u,n,n,n,n,n,u,7.3µM
COc1ccc(C(=O)NC(c2ccccc2Cl)c2cc(Cl)c3cccnc3c2O)cc1 (configuration not stated),n,4.1µM,n,u,x,u,n,n,4.6µM
SMILES,Nrf2 activator,Nrf2 block,Glioma ERSR ind,A549 tox-1,Mito fusion yeast,miR-21 reporter,FLuc enzyme inh,A549 tox-2,ARE-Fluc inh
CCn1cc2nc(SCc3cccc(C)c3)n(CCc3ccccc3)c(=O)c2n1,n,u,n,n,x,n,x,x,x
CC(=NNc1ccc2ccccc2n1)c1ccccc1O,u,u,n,n,x,x,0.038µM,n,u
O=C1c2ccc(Oc3ccc([N+](=O)[O-])cc3)cc2C(=O)N1CCCO,n[9.22 µM],4.1µM,n,n,n,n,n,n,u
Cc1cnc(NC(=O)C2CC(=O)N(c3cccc(Cl)c3)C2)s1 (configuration not stated),n,2.1µM,n,u,n,n,n,u,x
CC1CCc2c(sc(NC(=O)/C=C/c3cccs3)c2C(=O)O)C1 (configuration not stated),n,6.5µM,n,n,n,n,u,u,7.3µM
Oc1ccc(/C=C/c2ccc3ccccc3n2)cc1,n,n,n,n,n,n,x,x,x
O=C(COc1ccc(C(=S)N2CCOCC2)cc1)Nc1ccccc1C(F)(F)F,n,u,n,n,n,n,x,x,x
CSc1cccc(NC(=O)c2cccc(N3CCCS3(=O)=O)c2)c1,n,u,n,n,x,n,x,x,x
O=C1NC(=S)NC1=Cc1ccc2c(c1)CCC2,n,n,n,n,x,x,x,x,x
O=C(/C=C/c1ccc(O)cc1)c1ccccc1O,x,x,n,x,x,x,x,x,x
Cc1ccc(-c2csc(Cc3nc(-c4cc5ccccc5oc4=O)cs3)n2)cc1,n,4.6µM,n,n,n,n,n,n,7.3µM
OCCN1CCSC1=S,n,n,n,n,x,x,x,x,x
CN(CC(=O)Nc1ccc(F)c(F)c1F)C(=O)c1ccc2c(c1)NC(=O)CS2,n,u,n,n,n,x,x,x,x
CC(C)CN1CCCC2(CCN(C(=O)c3csnn3)CC2)C1,x,x,n,x,x,x,x,x,x
